Source: the supplement of paper PMC8728848
The full list was thinned out, with the strongest signals kept by preference.

Tests used:
Assay in all cases: glycan array binding signal (z-score within array); higher = stronger binding
Conditions in all cases: glycan notation: IUPAC condensed, linker removed
Gal6P(b1-4)GlcNAc = molecular target: Gal6P(b1-4)GlcNAc
In short: (§1)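 Glycan array binding is given as a within-array Z-score, which can be read as non-binding when negative. The arrays, 3228 of them, came from the Consortium for Functional Glycomics database and were retained only where the protein sequence was available. Z-scores were averaged across arrays of the same protein sequence at different concentrations or buffers and across linkers.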

GalNAc(b1-3)GlcNAc = molecular target: GalNAc(b1-3)GlcNAc
In short: as §1

[1] = molecular target: GalNAc(b1-4)GlcNAc(b1-2)Man(a1-3)[GalNAc(b1-4)GlcNAc(b1-2)Man(a1-6)]Man(b1-4)GlcNAc(b1-4)GlcNAc
In short: as §1

GalNAc(b1-6)GalNAc = molecular target: GalNAc(b1-6)GalNAc
In short: as §1

GalNAc3S(b1-4)GlcNAc3S = molecular target: GalNAc3S(b1-4)GlcNAc3S
In short: as §1

GlcA(b1-6)Gal = molecular target: GlcA(b1-6)Gal
In short: as §1

[2] = molecular target: GlcA3S(b1-3)Gal(b1-4)GlcNAc(b1-2)Man
In short: as §1

[3] = molecular target: GlcNAc(a1-4)Gal(b1-4)GlcNAc
In short: as §1

[4] = molecular target: GlcNAc(b1-3)Gal(b1-3)GalNAc
In short: as §1

[5] = molecular target: GlcNAc(b1-3)Gal(b1-4)GlcNAc(b1-2)Man(a1-3)[GlcNAc(b1-3)Gal(b1-4)GlcNAc(b1-2)Man(a1-6)]Man(b1-4)GlcNAc(b1-4)[Fuc(a1-6)]GlcNAc
In short: as §1

[6] = molecular target: GlcNAc(b1-3)Gal(b1-4)GlcNAc(b1-3)Gal(b1-4)GlcNAc(b1-2)[GlcNAc(b1-3)Gal(b1-4)GlcNAc(b1-3)Gal(b1-4)GlcNAc(b1-6)]Man(a1-6)[GlcNAc(b1-3)Gal(b1-4)GlcNAc(b1-3)Gal(b1-4)GlcNAc(b1-2)Man(a1-3)]Man(b1-4)GlcNAc(b1-4)[Fuc(a1-6)]GlcNAc
In short: as §1

[7] = molecular target: GlcNAc(b1-3)Gal(b1-4)GlcNAc(b1-3)Gal(b1-4)GlcNAc(b1-3)Gal(b1-4)GlcNAc(b1-2)Man(a1-3)[GlcNAc(b1-3)Gal(b1-4)GlcNAc(b1-3)Gal(b1-4)GlcNAc(b1-3)Gal(b1-4)GlcNAc(b1-2)Man(a1-6)]Man(b1-4)GlcNAc(b1-4)[Fuc(a1-6)]GlcNAc
In short: as §1

[8] = molecular target: GlcNAc(b1-3)[GlcNAc(b1-4)][GlcNAc(b1-6)]GlcNAc
In short: as §1

[9] = molecular target: GlcNAc(b1-3)[GlcNAc(b1-6)]GalNAc
In short: as §1

Kdn(a2-6)Gal(b1-4)GlcNAc = molecular target: Kdn(a2-6)Gal(b1-4)GlcNAc
In short: as §1

Man(a1-3)[Man(a1-6)]Man = molecular target: Man(a1-3)[Man(a1-6)]Man
In short: as §1

[10] = molecular target: Neu5Ac(a2-3)Gal(b1-3)GalNAc6S
In short: as §1

[11] = molecular target: Neu5Ac(a2-3)Gal(b1-4)GlcNAc(b1-3)Gal(b1-4)GlcNAc(b1-3)Gal(b1-4)GlcNAc(b1-2)Man(a1-3)[Neu5Ac(a2-3)Gal(b1-4)GlcNAc(b1-3)Gal(b1-4)GlcNAc(b1-3)Gal(b1-4)GlcNAc(b1-2)Man(a1-6)]GalNAc
In short: as §1

[12] = molecular target: Neu5Ac(a2-3)Gal(b1-4)GlcNAc(b1-6)[Neu5Ac(a2-3)Gal(b1-3)]GalNAc
In short: as §1

[13] = molecular target: Neu5Ac(a2-3)Gal(b1-4)[Fuc(a1-3)]GlcNAc(b1-6)[Gal(b1-3)]GalNAc
In short: as §1

[14] = molecular target: Neu5Ac(a2-3)[GalNAc(b1-4)]Gal(b1-4)Glc
In short: as §1

[15] = molecular target: Neu5Ac(a2-6)Gal(b1-4)GlcNAc(b1-2)Man(a1-6)[GlcNAc(b1-2)Man(a1-3)]Man(b1-4)GlcNAc(b1-4)GlcNAc
In short: as §1

[16] = molecular target: Neu5Ac(a2-6)Gal(b1-4)GlcNAc(b1-3)Gal(b1-4)GlcNAc(b1-3)Gal(b1-4)GlcNAc(b1-2)Man(a1-3)[Neu5Ac(a2-6)Gal(b1-4)GlcNAc(b1-3)Gal(b1-4)GlcNAc(b1-3)Gal(b1-4)GlcNAc(b1-2)Man(a1-6)]GalNAc
In short: as §1

[17] = molecular target: Neu5Ac(a2-6)Gal(b1-4)GlcNAc(b1-3)Gal(b1-4)GlcNAc(b1-3)GalNAc
In short: as §1

Neu5Ac(a2-6)GalNAc = molecular target: Neu5Ac(a2-6)GalNAc
In short: as §1

[18] = molecular target: Neu5Ac(a2-6)GalNAc(b1-4)GlcNAc6S
In short: as §1

[19] = molecular target: Neu5Ac(a2-8)Neu5Ac(a2-8)Neu5Ac
In short: as §1

[20] = molecular target: Neu5Gc(a2-3)Gal(b1-3)GlcNAc
In short: as §1

[21] = molecular target: Neu5Gc(a2-3)Gal(b1-4)GlcNAc(b1-3)Gal(b1-4)GlcNAc(b1-2)Man(a1-3)[Neu5Gc(a2-3)Gal(b1-4)GlcNAc(b1-3)Gal(b1-4)GlcNAc(b1-2)Man(a1-6)]Man(b1-4)GlcNAc(b1-4)GlcNAc
In short: as §1

B1: AFL5 (Aspergillus fumigatus), Q4WB00 (protein)
chain: MDNFMEMTKKLGHQPELLRLRALDATYDDALEGKLVVAPLDMSEPGKKILDSGTADGTWLRNVRSKQSVPHDYYGSDVEGELFPKDPDGITYFAHSFKDPWPQQYLGFFDLVHIRGSLAGSAPEGPAPVIQNLTTLLKPGGWVQLMEMNAFSPPPNGPAMTDFAKMASEMFTGIGVGDFANNNKSMLEDAGLKNVQEKRVIVNLGKKAKPELHDQSIHGVTGPIVPLTSVARTVKSSFTGEQLDALPARVKEELETEGGQVEMIIAFGQKA
Q: For B1, which “glycan array binding signal (z-score)” value (Gal6P(b1-4)GlcNAc) is on record?
A: The value was -0.398.

Q: What about the “glycan array binding signal (z-score)” value (GalNAc(b1-3)GlcNAc) of the same binder?
A: Its value is -0.465.

Q: What about the “glycan array binding signal (z-score)” value [1] of the same binder?
A: Its value is 0.619.

Q: And the “glycan array binding signal (z-score)” value (GalNAc(b1-6)GalNAc)?
A: Its value is -0.013.

Q: What about the “glycan array binding signal (z-score)” value (GalNAc3S(b1-4)GlcNAc3S) of the same binder?
A: Its value is -0.187.

Q: What about the “glycan array binding signal (z-score)” value (GlcA(b1-6)Gal) of the same binder?
A: The value was -0.217.

Q: And the “glycan array binding signal (z-score)” value [2]?
A: The value was 0.082.

Q: And the “glycan array binding signal (z-score)” value [3]?
A: The value was -0.335.

Q: And the “glycan array binding signal (z-score)” value [4]?
A: The value was 0.205.

Q: And the “glycan array binding signal (z-score)” value [5]?
A: Its value is 0.456.

Q: What about the “glycan array binding signal (z-score)” value [6] of the same binder?
A: Its value is 1.94.

Q: And the “glycan array binding signal (z-score)” value [7]?
A: Its value is 1.47.

Q: What about the “glycan array binding signal (z-score)” value [8] of the same binder?
A: Its value is -0.493.

Q: And the “glycan array binding signal (z-score)” value [9]?
A: The value was -0.216.

Q: And the “glycan array binding signal (z-score)” value (Kdn(a2-6)Gal(b1-4)GlcNAc)?
A: The value was 0.092.

Q: What about the “glycan array binding signal (z-score)” value (Man(a1-3)[Man(a1-6)]Man) of the same binder?
A: Its value is 0.203.

Q: What about the “glycan array binding signal (z-score)” value [10] of the same binder?
A: Its value is -0.456.

Q: And the “glycan array binding signal (z-score)” value [11]?
A: The value was 2.14.

Q: What about the “glycan array binding signal (z-score)” value [12] of the same binder?
A: Its value is -0.74.

Q: And the “glycan array binding signal (z-score)” value [13]?
A: The value was 0.716.

Q: And the “glycan array binding signal (z-score)” value [14]?
A: Its value is -0.53.

Q: What about the “glycan array binding signal (z-score)” value [15] of the same binder?
A: Its value is -0.146.

Q: What about the “glycan array binding signal (z-score)” value [16] of the same binder?
A: The value was 2.17.

Q: What about the “glycan array binding signal (z-score)” value [17] of the same binder?
A: Its value is -0.298.

Q: And the “glycan array binding signal (z-score)” value (Neu5Ac(a2-6)GalNAc)?
A: Its value is -0.731.

Q: What about the “glycan array binding signal (z-score)” value [18] of the same binder?
A: The value was 0.024.

Q: And the “glycan array binding signal (z-score)” value [19]?
A: The value was 0.079.

Q: And the “glycan array binding signal (z-score)” value [20]?
A: Its value is -0.526.

Q: What about the “glycan array binding signal (z-score)” value [21] of the same binder?
A: The value was 0.635.
